The campaign covered roughly 2,100 compounds. About 320 (15%) were called active. About 52% were inconclusive and are not listed. Calls come from the whole dose curve; as a rule, active = well fitted cell-killing curve with a large enough effect; inconclusive = small, poorly fitted or top-dose-only effect, or effect the other way; inactive = flat fitted curve, though single readings scatter. This is one part of the list.

The values that follow come from PubChem BioAssay AID1745849 (National Center for Advancing Translational Sciences (NCATS), 2022).
% is set by controls: 0 for no effect and ±100 for the full control effect; potency is the fitted concentration of half-maximal effect.

The nature of the assay: Viability Counterscreen for CMV-Luciferase Assay of Inhibitors of ATXN expression. Note: nearly all actives have a fitted effect of over 55% in size. The settings on record: HEK-293 CMV-luciferase cells viability, protease fluorescence, 24 h; activity change, negative = cytotoxicity: at the top concentration. The method, boiled down: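 Compounds are tested in a dilution series on HEK-293 cells carrying the CMV-driven luciferase. After a 24 hr incubation, a protease substrate (25 uM final, 30 min) gives the viability fluorescence, and SteadyGlo gives the reporter luminescence.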
Background: A counterscreen serves to expose hits that act by an unwanted route or on another target.
In the case of `C(=N\Nc1ccc2nncn2n1)/c1ccccn1`, the Potency is 11.2 µM (active).

Consider `COc1ccc(/C=C/C(=O)Nc2cccc(F)c2)cc1S(=O)(=O)N1CCOCC1`, for which the “activity change, negative = cytotoxicity” value is -29.3% [at 57.5 µM] (inactive).

Turning to `COc1ccc(-c2nnc(NC(=O)c3ccc(S(=O)(=O)N4COCC4(C)C)cc3)o2)cc1`, the “activity change, negative = cytotoxicity” value was -19.2% (inactive).

Take `Clc1c(Cl)c(Cl)c2n[nH]nc2c1Cl`: the “activity change, negative = cytotoxicity” value is 14.6% [at 57.5 µM] (inactive).

As to `CCCOc1ccc(C(=O)C(CN2CCOCC2)c2ccccc2)cc1` (stereo not drawn), the Potency was 25.1 µM (active).

As to `COc1cc(Nc2ncc3c(n2)CCN(C(=O)Nc2ccc(C(C)C)cc2)C3)cc(OC)c1OC`, the “activity change, negative = cytotoxicity” value is -22.1% (inactive).

As to `CCN(CC)CCNC(=O)c1ccc(NC(=O)c2ccccc2-c2ccc(C(F)(F)F)cc2)cc1`, the “activity change, negative = cytotoxicity” value was -22.9% [at 57.5 µM] (inactive).

For the compound `O=C1C=Cc2cccc3ccc(O)c1c23`, the “activity change, negative = cytotoxicity” value was -11.2% (inactive).

On to `COc1ccc(C(=O)Nc2nc(-c3ccc(S(=O)(=O)N4CCOCC4)cc3)cs2)cc1`, for which the “activity change, negative = cytotoxicity” value was -23.6% (inactive).

For `CC[n+]1c(/C=C/c2c[nH]c3ccccc23)ccc2cc(C)ccc21`, the Potency is 12.6 µM (active).

As to `CCCCC/C=C/C1=CC(=O)C[C@H](c2ccc(OC)c(OC)c2)C1`, the “activity change, negative = cytotoxicity” value was -15.6% [at 57.5 µM] (inactive).

As for `N#Cc1c(N)n(C2OC(CO)C(O)C2O)c2ncnc(N)c12` (stereo not drawn), the Potency is 1.41 µM (active).

For the compound `CCn1c(C)cc(C(=O)CN2C(=O)c3ccccc3S2(=O)=O)c1C`, the “activity change, negative = cytotoxicity” value is -1.67% (inactive).

For the compound `O=C(CCc1ccccc1)NNC(=O)c1cc(Cl)ccc1O`, the “activity change, negative = cytotoxicity” value is -25.6% (inactive).

Turning to `Cc1ccc(NC(=O)c2ccc(-c3nn(C)c(=O)c4ccccc34)cc2)cc1`, the “activity change, negative = cytotoxicity” value was -10.4% [at 57.5 µM] (inactive).

As to `O=c1c2ccccc2sc2c(CO)ccc(NCCN3CCCCC3)c12`, the Potency was 25.1 µM (active).

Take `CCOC(=O)N1CCN(c2ccnc3cc(Cl)ccc23)CC1`: the “activity change, negative = cytotoxicity” value was 13.1% (inactive).

In the case of `O=[N+]([O-])c1ccc(NC(c2ccccc2)c2ccc3cccnc3c2O)cc1` (stereo not drawn), the Potency is 11.2 µM (active).

As to `COc1cc(-c2nnc(SCC(=O)N(Cc3ccccc3)C(C)(C)C)o2)cc(OC)c1OC`, the “activity change, negative = cytotoxicity” value was -7.89% (inactive).

Take `CCCc1nc2c(c(=O)c3ccccc3n2C)c(=O)n1C1CCCCCC1`: the Potency was 20 µM (active).

As for `COc1cccc(CN2CCC2(C)C(=O)Nc2cccc3cccnc23)c1OC` (stereo not drawn), the “activity change, negative = cytotoxicity” value was -16.4% (inactive).

Regarding `CN(CC(=O)Nc1ccc(Cl)c(C(F)(F)F)c1)C(=O)c1cccnc1Sc1ccccc1`, the “activity change, negative = cytotoxicity” value was 11.2% [at 57.5 µM] (inactive).

For the compound `COc1ccc(OCCNC(=O)C2(C)CCN2Cc2ccc3ccccc3c2)cc1` (stereo not drawn), the “activity change, negative = cytotoxicity” value was -24.8% [at 57.5 µM] (inactive).

For the compound `COc1ccc(-c2csc(N(CCCN3CCOCC3)C(=O)c3ccco3)n2)cc1`, the “activity change, negative = cytotoxicity” value was -15.1% (inactive).

As to `Cc1onc(-c2ccccc2)c1C(=O)N/N=C/c1c[nH]c2ccccc12`, the “activity change, negative = cytotoxicity” value was -2.59% [at 57.5 µM] (inactive).

For `COc1ccc(NC(C)C(=O)N/N=C/c2c(O)ccc3ccccc23)cc1` (stereo not drawn), the Potency is 8.91 µM (active).

Turning to `CCc1nnc(NC(=O)c2ccc(S(=O)(=O)N(C)c3ccccc3)cc2)o1`, the “activity change, negative = cytotoxicity” value was -10.5% (inactive).

As for `COc1ccc(/C=C2\SC(=S)N(CCCC(=O)NNC(=O)c3ccccc3O)C2=O)cc1`, the Potency was 20 µM (active).
